Pf growth 96h – inhibits malaria parasite growth, 96 h; 6.9% of 320,000 active; P. falciparum luciferase reporter growth, 96 h; Potency, µM (highest dose often 28.7 µM), inactives show at the highest dose activity change, negative = inhibition, most hits filed as inhibitors; also: potency is read from the fitted curve at half-maximal effect
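Cell-based qHTS: luciferase-tagged P. falciparum in erythrocytes (2% hematocrit, 0.05% parasitemia final) incubated with compounds for 96 hours, 37 C, 5% CO2; luciferase detection reagent then added and luminescence measured.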
HCMV inh – human cytomegalovirus inhibition. HFF cells, HCMV-luciferase reporter, 72 h; stronger effect = lower value. activity change, negative = inhibition, % at 57.5 µM. 4.5% of 410,000 active. AID 1259415; in the data active = activity change below about -60%; inconclusive = no clear call, values can overlap the other calls; inactive = above about -39%
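Inhibition of viral replication was scored as loss of reporter luminescence in HFFs infected with HCMV-luciferase (MOI 1 PFU/cell) for 72 h; compounds tested at 2 doses, normalized to buffer and Salinomycin controls.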
HCV inhibitor – blocks hepatitis C virus; Huh7.5.1 HCVcc-Cre infection, luciferase reporter, 44 h; Potency, µM (top dose mostly 41.8 µM), for inactives: top-dose activity change, negative = inhibition, actives largely listed as inhibitors; 3.4% of 340,000 active; AID 651820; also: potency is read from the fitted curve at half-maximal effect
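Cells seeded at 1,000/well and cultured 4 h, then compounds added followed by HCVcc-Cre virus (~0.5 moi). After 44 h further culture, luciferase substrate was added, plates held 15 min at room temperature, and luminescence read for 15 sec.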
Pf growth 48h – P. falciparum growth inhibition at 48 hours (one generation). P. falciparum luciferase growth in erythrocytes, 48 h. Potency, µM (highest dose often 28.7 µM), for the others: at the top dose activity change, negative = inhibition, most hits filed as inhibitors. 5.9% of 310,000 active. AID 504832; also: potency is read from the fitted curve at half-maximal effect
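Luminescence readout; reporter = integrated firefly luciferase in P. falciparum. RBC culture at 2% hematocrit, 0.1% parasitemia final, 37 C/5% CO2; decreased signal taken as growth inhibition.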
Numbers without * were called inactive; i = inactive; ? = inconclusive; / = not tested or not shown; ! = not confirmed by another sample; [ ] = another dose, or the depositor's remark. An excerpt weighted towards active compounds, which were near 13% of everything screened. Unless noted, calls follow the shape of the dose curve; as a rule, active = well fitted inhibition curve with a large enough effect; inconclusive = small, poorly fitted or top-dose-only effect, or another doubt; inactive = no such curve, though single readings can be large or run the other way. % is scaled to controls: 0 for no effect and ±100 for the full control effect.

SMILES | Pf growth 96h | HCMV inh | HCV inhibitor | Pf growth 48h
COCCNC(=O)CSc1nc(-c2ccc(F)cc2)[nH]c1-c1ccc(Cl)cc1 | / | -21 | / | /
Cc1cc(Br)cn2c(Cc3ccsc3)c(C(C)(C)C)nc12 | / | 2 | / | /
CN(CC(=O)Nc1ccccc1Cl)C(=O)COC(=O)c1cc(S(=O)(=O)N(C)C)ccc1N1CCCC1 | 7% | -16 | -26% | 9%
CC1CCCCN1Cc1c(O)ccc2c(=O)c(-c3nc4ccccc4s3)c(N)oc12 (centres undefined) | 1µM* | -16 | 10µM* | 0.83µM*
Cc1ccc(CNc2nc3ccc(Cl)cc3n3nnnc23)cc1 | / | 18 | / | /
COc1ccc(NC(=O)CCOc2ccccc2F)cc1S(=O)(=O)N1CCCCC1 | / | -6 | 13µM* | /
CC1(C)CC(NC(=O)c2ccc(Cl)c(S(=O)(=O)N(Cc3ccccc3)c3ccccc3)c2)CC(C)(C)N1 | 7.4µM* | -37 | ? | 5.2µM*
COc1ccc(N(CC(=O)N2CCN(c3ccccc3)CC2)S(=O)(=O)c2c(C)noc2C)cc1 | -28% | -26 | -12% | /
Cc1cccc(N/C=C(\[N+](=O)[O-])S(=O)(=O)c2ccccc2)c1C | 24% | 24 | -8% | 12µM*
Cc1ccc(CCC(=O)Nc2ccc(Cl)cc2Cl)o1 | / | -66* | / | /
COc1ccc(-c2nnc3ccc(SCC(=O)Nc4nccs4)nn23)cc1OC | -12% | ? | -6% | -18%
Cc1cccn2cc(-c3cccc(NS(=O)(=O)c4ccc(Cl)c(Cl)c4)c3)nc12 | / | -91* | / | /
O=C(NNC(=O)c1ccc([N+](=O)[O-])o1)c1ccccc1 | -12% | -92* | ? | ?
O=C(Nc1ccc(N2CCOCC2)cc1)C1CCN(S(=O)(=O)c2ccccc2F)CC1 | -1% | -5 | -5% | -15%
Cc1ccc(-c2cn(-c3ccccc3)c3[n+]2CCCS3)cc1 | 0.37µM*! | -93* | ? | 1µM*
CCOc1cc(CNCCc2ccc(S(N)(=O)=O)cc2)ccc1OCc1ccccc1 | ? | ? | 13µM* | ?
CC(=O)Nc1ccc(NC(=O)CCCCCN2C(=O)c3ccccc3C2=O)cc1 | -12% | 39 | 5% | /
CC(=O)CCc1oc2c([N+](=O)[O-])cccc2c1-c1ccc(C)o1 | 31% | 31 | 13µM* | -8%
O=C(CCc1nnc(-c2ccccc2)o1)NCc1c(F)cccc1F | 13µM* | -26 | 25% | 0%
Cc1ccc(S(=O)(=O)Nc2cc(C(F)(F)F)ccc2N2CCOCC2)cc1C | ? | -36 | 15% | 3.3µM*
O=C1[C@@H]2Cc3c([nH]c4ccccc34)C(c3cccc(Br)c3)N2C(=O)CN1C1CCN(Cc2ccccc2)CC1 (some centres undefined) | ? | 4 | ? | 1.5µM*
CCC(Oc1ccccc1OC)C(=O)N1CC(=O)Nc2ccccc21 (centres undefined) | -11% | -74* | 15% | 8%
O=C(Nc1ccc(Cl)c(C(F)(F)F)c1)C(Cc1ccccc1)NS(=O)(=O)c1ccc(Br)s1 (centres undefined) | / | -9 | / | /
O=C(OCc1cc(=O)oc2cc(O)ccc12)c1cc(S(=O)(=O)N2CCOCC2)ccc1F | 3% | -14 | ? | 28%
O=[N+]([O-])c1ccc(-c2ccc(/C=N/Nc3nc(N4CCCC4)nc(N4CCCC4)n3)o2)cc1 | ? | -34 | ? | ?
SMILES | Pf growth 96h | HCMV inh | HCV inhibitor | Pf growth 48h
COc1cc(-c2nnc(CSc3nnc(Nc4ccc(C(C)C)cc4)s3)o2)cc(OC)c1OC | ? | 41 | 7.1µM* | -22%
COc1cccc(N2CCN(C(=O)CCc3nnc4ccc(N5CCCC5)nn34)CC2)c1 | ? | -37 | 1% | ?
O=S(=O)(c1ccc(Br)cc1)n1c(Cc2ccccc2)nc2ccccc21 | ? | ? | 18% | -7%
O=C(Oc1ccc(Br)cc1C(=O)/C=C/c1ccccc1F)c1ccco1 | / | -78* | 10µM* | /
CN1/C(=C/C(=O)CSc2ccccc2C(=O)O)C(C)(C)c2ccccc21 | 44% | 20 | 12% | -5%
CCc1ccc(CN(Cc2ccco2)c2cnc(S(C)(=O)=O)nc2C(=O)Nc2cccc(C)c2)cc1 | / | -3 | / | /
CCOc1ccc(/C=N/NC(=S)NC2CC3C=CC2C3)cc1 (centres undefined) | 8.3µM* | ? | ? | ?
Cc1csc(NC(=O)c2ccc(Cl)cc2[N+](=O)[O-])n1 | -30% | 3 | 1.6µM* | i
O=C(NC(=S)NNC(=O)c1cccs1)c1ccco1 | ? | 59 | ? | ?
COc1ccccc1CNc1nc(-c2cc(C)n(C)c2C)cs1 | -64% | / | ? | ?
CCOC(=O)c1c(C)nc2sc3c(=O)n(-c4ccc(C(C)=O)cc4)cnc3c2c1-c1ccc(Cl)cc1 | 3.7µM* | -20 | -2% | /
CCc1ccc(Oc2c(C(F)(F)F)oc3c(CN4CCN(CC)CC4)c(O)ccc3c2=O)cc1 | / | -29 | / | /
Cc1cc(=O)[nH]c(N/N=C/c2ccc(-c3ccc(F)cc3)o2)n1 | 50% | -21 | -19% | 7%
COc1ccc(CCn2c(C3CCCCC3)nc3c(c(=O)c4ccccc4n3C)c2=O)cc1OC | 4.7µM* | ? | ? | 3.3µM*
CCOc1ccc(CCNC(=O)c2ccc3c(c2)c(C)c(C)n3C)cc1 | / | 0 | / | /
C=CCNC(=O)CCc1nnc(C2(c3ccc(Cl)cc3)CCC2)o1 | -27% | 117 | 19% | ?
CCc1cccc(C)c1NC(=O)CN1C(=O)c2cccc3cccc1c23 | / | -9 | / | /
COc1ccc(-n2nc(C(=O)NCC(=O)N3CCCCCC3)c3ccccc3c2=O)cc1OC | 2.9µM* | -5 | 6% | -29%
O=C(CCCN1CC=C(n2c(=O)[nH]c3ccccc32)CC1)c1ccc(F)cc1 | 3.3µM* | 37 | / | 8.3µM*
CC(C)(C)c1ccc(OCCOc2ccc(C(C)(C)C)cc2NC=O)c(NC=O)c1 | 2.6µM* | ? | 10µM* | 10µM*
O=C(Cn1c2[n+](c3ccc(C(F)(F)F)cc31)CCCCC2)c1cccc([N+](=O)[O-])c1 | 13µM* | 2 | -16% | 15µM*
Cc1cc(=O)n2nc(N3CCC(C(=O)Nc4c(C)cccc4C)CC3)sc2n1 | / | -2 | / | /
CCCCNC(=O)c1nc(C2CCN(S(=O)(=O)c3c(OC)cccc3OC)CC2)oc1-c1ccccc1 | / | -21 | / | /
CCC(C)(Oc1ccc(C2(c3ccc(OC(C)(CC)C(=O)O)cc3)CCCCC2)cc1)C(=O)O (centres undefined) | ? | / | / | 1%
CCOc1ccccc1NC(=O)c1cccc(S(=O)(=O)N(Cc2ccccc2)c2ccccc2OC)c1 | 2.6µM* | -5 | ? | 0%
COc1ccc(N(CC(=O)Nc2ccc(Cl)cc2C)S(=O)(=O)c2ccccc2)c(OC)c1 | / | -71* | / | /
C[C@@]12C(=O)N(c3cccc(Cl)c3)C(=O)N1[C@@H]1c3ccccc3OC[C@@H]1[C@H]2c1ccccc1 | / | 94 | ? | /
Cc1[nH]c2ccccc2c1SCc1n[nH]c(=S)n1C | 0% | -78* | -23% | 9%
CCCCCCCNC(=O)C1(CC2CC(c3ccc(Cl)cc3)=NO2)CCN(C(=O)Cc2ccc(F)cc2)CC1 (centres undefined) | 12µM* | 20 | 15% | 1%
